Assay results published in the antibiotic and cytotoxicity screens of Wong et al. (2023).
Hit rate of the full screen: of about 39,000 compounds, about 3,300 (8.5%) were called active. The full list was thinned out, with actives kept by preference.

tested on: HepG2; assay: cytotoxicity call (relative viability < 0.9); details: 10 µM

Structure (SMILES) | cytotoxicity call
C[C@H](CO)N1C[C@H](C)[C@@H](CN(C)C(=O)NC2CCCCC2)OCCCC[C@H](C)Oc2ccc(NC(=O)NC3CCCCC3)cc2C1=O | inactive
COc1ccc([C@H]([C@H](Cc2ccccc2)OC(C)=O)N(CC#C[C@@H](O[Si](c2ccccc2)(c2ccccc2)C(C)(C)C)c2ccccc2)[C@@H](Cc2ccccc2)C(OC)OC)cc1 | inactive
C[C@@H]1CCCCO[C@H](CN(C)Cc2ccc(C(F)(F)F)cc2)[C@@H](C)CN([C@H](C)CO)C(=O)c2cc(NC(=O)c3ccccc3)ccc2O1 | inactive
C[C@H](CO)N1C[C@H](C)[C@@H](CN(C)Cc2ccc3c(c2)OCO3)Oc2ncc(C#CCN(C)C)cc2C1=O | inactive
C[C@@H]1CCCCO[C@H](CN(C)C(=O)Nc2ccccc2)[C@@H](C)CN([C@H](C)CO)C(=O)c2cc(NC(=O)Nc3cccc4ccccc34)ccc2O1 | inactive
COc1ccc(S(=O)(=O)Nc2ccc3c(c2)CC(=O)N([C@H](C)CO)C[C@@H](C)[C@@H](CN(C)C)O3)cc1 | active
O=C(Nc1ccccc1)c1ccccc1O | active
C[C@@H]1CN([C@H](C)CO)C(=O)Cc2cc(NS(C)(=O)=O)ccc2O[C@@H]1CN(C)C(=O)Nc1ccc(C(F)(F)F)cc1 | inactive
CN1CCN(C(=O)C[C@H]2CC[C@@H]3[C@@H](COc4ccc(NC(=O)C5CCCCC5)cc4C(=O)N3C)O2)CC1 | inactive
C[C@@H]1CN([C@H](C)CO)C(=O)Cc2cc(NC(=O)Nc3ccc(C(F)(F)F)cc3)ccc2O[C@@H]1CN(C)Cc1ccc(Cl)c(Cl)c1 | active
C[C@@H]1CN([C@H](C)CO)C(=O)c2cc(NC(=O)Cc3cn(C)c4ccccc34)ccc2O[C@H]1CN(C)Cc1ccc(Cl)c(Cl)c1 | inactive
COc1ccc(NC(=O)Nc2ccc3c(c2)C(=O)N([C@H](C)CO)C[C@@H](C)[C@H](CN(C)CC2CC2)OCCCC[C@H](C)O3)cc1 | inactive
C[C@H](CO)N1C[C@H](C)[C@@H](CN(C)S(=O)(=O)c2ccc(Cl)cc2)OCCCC[C@H](C)Oc2ccc(NC(=O)c3ccncc3)cc2C1=O | inactive
C[C@H](CO)N1C[C@H](C)[C@@H](CN(C)Cc2ccc(C(=O)O)cc2)Oc2c(NC(=O)C3CCOCC3)cccc2C1=O | inactive
O=C(C[C@H]1C[C@@H]2c3cc(NC(=O)c4ccc5c(c4)OCO5)ccc3O[C@@H]2[C@H](CO)O1)NCc1ccc(Oc2ccccc2)cc1 | inactive
C[C@@H]1CCCCO[C@H](CN(C)C(=O)Nc2ccc(C(F)(F)F)cc2)[C@H](C)CN([C@H](C)CO)C(=O)c2cc(NC(=O)Nc3ccc(F)cc3)ccc2O1 | inactive
O=C(C[C@@H]1C/C=C/C[C@H](Cc2ccccc2)C(=O)N[C@H](c2ccccc2)COC1=O)NCc1ccc(Cl)cc1 | active
C[C@H](CO)N1C[C@H](C)[C@H](CN(C)Cc2ccccc2)Oc2ccc(NC(=O)Cn3cnnn3)cc2CC1=O | inactive
C[C@@H]1CCCCO[C@@H](CN(C)Cc2ccc3c(c2)OCO3)[C@@H](C)CN([C@@H](C)CO)C(=O)c2cc(NS(=O)(=O)c3ccc(Cl)cc3)ccc2O1 | active
C[C@H](CO)N1C[C@H](C)[C@@H](CN(C)Cc2ccc(C(F)(F)F)cc2)Oc2ccc(NC(=O)Cc3cn(C)c4ccccc34)cc2C1=O | inactive
COc1ccc(S(=O)(=O)Nc2ccc3c(c2)CC(=O)N([C@H](C)CO)C[C@@H](C)[C@@H](CN(C)Cc2ccc(-c4ccccc4)cc2)O3)cc1 | active

Structure (SMILES) | cytotoxicity call
C[C@H]1CN([C@@H](C)CO)C(=O)CCCn2cc(nn2)CO[C@@H]1CN(C)Cc1ccc(C(=O)Nc2ccccc2N)cc1 | inactive
C[C@@H]1CN([C@@H](C)CO)C(=O)c2c(c3ccccc3n2C)-c2ccccc2CO[C@H]1CN(C)CC1CCCCC1 | inactive
CCCC/C=C/[C@H]([C@@H](O)Cc1ccccc1)N(CC#Cc1ccccc1)Cc1ccccc1Br | inactive
CCOc1nc2c(N)ncnc2n1CC | inactive
C[C@H]1CN([C@@H](C)CO)S(=O)(=O)c2ccc(Br)cc2O[C@H]1CN(C)C(=O)Cc1ccncc1 | inactive
Cc1ccc(S(=O)(=O)NCC[C@@H]2CC[C@@H](NS(=O)(=O)c3ccccc3Cl)[C@@H](CO)O2)cc1 | inactive
C[C@@H]1CN([C@@H](C)CO)C(=O)c2c(c3ccccc3n2C)-c2ccccc2CO[C@H]1CN(C)C(=O)NC1CCCCC1 | inactive
C[C@@H]1CCCCO[C@H](CN(C)Cc2ccc(C(=O)O)cc2)[C@@H](C)CN([C@@H](C)CO)C(=O)c2cc(NC(=O)c3ccccc3)ccc2O1 | inactive
CNC(=O)c1c(O)c2ccccc2[nH]c1=O | inactive
COc1ccc(NC(=O)Nc2ccc3c(c2)C(=O)N([C@@H](C)CO)C[C@H](C)[C@H](CN(C)S(C)(=O)=O)O3)cc1 | active
CCNC(=O)c1coc(C)n1 | inactive
C[C@H](CO)N1C[C@H](C)[C@H](CN(C)S(=O)(=O)c2cn(C)cn2)Oc2ccc(NC(=O)Cc3cn(C)c4ccccc34)cc2CC1=O | inactive
Clc1ccc(C(c2ccc(Cl)cc2)[n+]2ccn(C[C@@H](OCc3ccc(Cl)cc3Cl)c3ccc(Cl)cc3Cl)c2)cc1 | active
CNC(=O)C[C@H]1CC[C@@H]2[C@H](COc3ccc(NC(=O)c4ccc(C(F)(F)F)cc4)cc3C(=O)N2C)O1 | inactive
O=C(NCC1(c2nc(-c3ccccc3)cs2)CCOCC1)c1cccc(-c2noc(C(F)(F)F)n2)c1 | inactive
CNC[C@H]1Oc2c(NS(=O)(=O)c3cn(C)cn3)cccc2C(=O)N([C@@H](C)CO)C[C@H]1C | inactive
C[C@@H]1CN([C@H](C)CO)C(=O)Cc2cc(NC(=O)CCN3CCOCC3)ccc2O[C@H]1CN(C)Cc1ccc2c(c1)OCO2 | inactive
C[C@H]1CN([C@@H](C)CO)C(=O)c2cccc(NC(=O)NC3CCCCC3)c2O[C@H]1CN(C)Cc1ccc(C(=O)Nc2ccccc2N)cc1 | inactive
O=C(C[C@H]1CC[C@H]2[C@@H](COC[C@H](O)CN2C(=O)Nc2ccc(Cl)cc2)O1)NC1Cc2ccccc2C1 | inactive
C[C@@H]1CN([C@@H](C)CO)C(=O)Cc2cc(NC(=O)Nc3ccc(F)cc3)ccc2O[C@@H]1CN(C)Cc1ccc(C(F)(F)F)cc1 | active
C[C@@H]1CN([C@@H](C)CO)C(=O)c2cc(NC(=O)Nc3ccc(C(F)(F)F)cc3)ccc2O[C@@H]1CN(C)Cc1ccc2c(c1)OCO2 | active
